From PubChem
KCNQ2 block – inhibitors of rat KCNQ2 potassium channel; O88943; CHO-K1 KCNQ2, FluxOR thallium flux, 20 min; active compounds read low; B-score at 10 µM; hit rate 1.1% among 310,000;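 active = fluorescence ratio B-score at most minus 3 library SDs, with starting brightness B-score within 2 library SDs, cut at about -5.5 in these data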
Target sequence (O88943 whole entry, looked up): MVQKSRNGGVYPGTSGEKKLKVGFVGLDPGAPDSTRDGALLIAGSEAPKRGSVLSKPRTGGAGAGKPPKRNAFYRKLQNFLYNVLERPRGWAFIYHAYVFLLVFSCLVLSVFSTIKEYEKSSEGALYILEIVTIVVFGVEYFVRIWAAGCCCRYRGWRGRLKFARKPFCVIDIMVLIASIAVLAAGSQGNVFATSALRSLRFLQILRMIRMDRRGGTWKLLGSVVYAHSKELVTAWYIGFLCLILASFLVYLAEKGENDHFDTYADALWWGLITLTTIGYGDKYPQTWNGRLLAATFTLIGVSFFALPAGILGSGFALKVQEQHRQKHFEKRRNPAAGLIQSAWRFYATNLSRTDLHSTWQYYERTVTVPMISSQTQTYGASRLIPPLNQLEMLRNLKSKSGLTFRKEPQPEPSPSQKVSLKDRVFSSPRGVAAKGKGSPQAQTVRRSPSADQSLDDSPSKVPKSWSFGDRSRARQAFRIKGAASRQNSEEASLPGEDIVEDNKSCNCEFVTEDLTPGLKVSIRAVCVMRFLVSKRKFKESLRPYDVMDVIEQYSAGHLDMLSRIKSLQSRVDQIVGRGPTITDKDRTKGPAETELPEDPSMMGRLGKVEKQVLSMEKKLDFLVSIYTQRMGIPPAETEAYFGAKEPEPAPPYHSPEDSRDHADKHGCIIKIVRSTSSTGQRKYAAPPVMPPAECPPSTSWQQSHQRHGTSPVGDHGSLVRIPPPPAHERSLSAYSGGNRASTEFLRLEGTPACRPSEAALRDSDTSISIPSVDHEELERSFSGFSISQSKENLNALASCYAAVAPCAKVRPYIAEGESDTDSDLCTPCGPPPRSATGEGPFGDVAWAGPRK
KCNQ2 pot – potentiators of rat KCNQ2 potassium channel. AID 2239. B-score at 10 µM. CHO-K1 KCNQ2, FluxOR thallium flux fluorescence; active compounds read high. hit rate 0.54% among 310,000;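 active = fluorescence ratio B-score at least 3 SD of library B-scores, with initial fluorescence B-score within 3 of them, cut at about 5.3 in these data; same plate scores as AID 2156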;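 also: B-score of peak minus minimum over baseline fluorescence ratio after K+ and Tl+ stimulus; positive B-score means potentiation of KCNQ2 with more thallium influx and brighter signal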
Kir21 conf inh – confirmation of mouse Kir2.1 potassium channel inhibitors | hit rate 41% among 2,300 | Kir2.1-expressing cells, FluxOR thallium flux fluorescence; active compounds read low | Tl flux remaining, % of negative control (active compounds read low), % at 10 µM | AID 2032 | shares compounds with KCNQ2 pot;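 active = Primary-screen hit whose thallium flux fell at least 3 control SD below untreated wells in both duplicates, with normal baseline fluorescence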;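 also: 0% = blank wells without stimulus and 100% = stimulated no-compound controls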
HEK293 ctr – counter-screen for Kir2.1 inhibitors: effect in parental HEK293 cells. hit rate 19% among 2,300. shares compounds with KCNQ2 pot. FluxOR thallium flux fluorescence; 0% = unstimulated blank wells. AID 2105. FluxOR signal as % of negative control (100 = no effect), % at 10 µM;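 active = dye signal at least 3 control SD above or below untreated wells in both duplicates, raw fluorescence within 3, either direction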;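 also: percent is based on the flux ratio of peak minus minimum fluorescence over baseline F0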
CHO-K1 ctr – parental CHO-K1 activity in KCNQ2 potentiator counter-screen; shares compounds with KCNQ2 pot; hit rate 43% among 1,200; activity increase over 3SD of controls, % at 10 µM; parental CHO-K1 cells, FluxOR thallium flux fluorescence; zero = vehicle mean+3SD, 100% = vehicle-minus-blank window;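 active = signal rise of at least 3 SD above the untreated control mean, in both duplicate wells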;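 also: counter screen of KCNQ2 potentiator hits so any rise reflects channel-independent effects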
KCNQ1 pot spec – human KCNQ1 counter-target activity of KCNQ2 potentiators | shares compounds with KCNQ2 pot | CHO KCNQ1 stable, FluxOR thallium flux fluorescence; beyond 3SD, as % of vehicle-control signal | activation over 3SD threshold, % at 10 µM | hit rate 28% among 1,200 | AID 2283;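 active = fluorescence ratio rise of at least 3 SD of vehicle wells above their mean, in both replicate wells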;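 also: 0% = vehicle mean plus 3 SD and 100% = vehicle minus unstimulated blank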
KCNQ2 pot conf – confirmation of rat KCNQ2 potassium channel potentiators; shares compounds with KCNQ2 pot; CHO-KCNQ2 cells, FluxOR thallium flux fluorescence; potentiation, less the hit threshold, % at 10 µM; hit rate 68% among 1,200; AID 2287;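 active = fluorescence ratio rising 3 SD or more over the vehicle control mean in both replicates, plus primary screen hit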;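 also: peak minus minimum thallium fluorescence divided by baseline after K/Tl stimulus; 0% = vehicle mean plus 3 SD and 100% = vehicle minus unstimulated blank difference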
Kir21 spec – tests whether KCNQ2 potentiators also affect mouse Kir2.1 | hit rate 2% among 1,200 | AID 2345 | shares compounds with KCNQ2 pot | HEK293 Kir2.1, FluxOR thallium flux fluorescence | activity over 3SD threshold, % at 10 µM;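 active = fluorescence ratio rise of at least 3 SD above the vehicle-control mean, seen in both replicates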;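 also: 0% = vehicle mean plus 3 SD and 100% = vehicle minus no-stimulus blank window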
KCNQ2 W236L pot – potentiates the retigabine-insensitive rat KCNQ2 W236L mutant channel. shares compounds with KCNQ2 pot. CHO KCNQ2-W236L, automated patch clamp current. current increase over 3SD of negative controls (%), active compounds read high, % at 25 µM. hit rate 10% among 940;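 active = current increase at least 3 SD of the untreated controls above them in both duplicate recordings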
* hit, by the source's call; i = inactive; · = no result shown. In the library only some 1.6% were active in any assay of this set; here they are far more common.

SMILES	KCNQ2 block	KCNQ2 pot	Kir21 conf inh	HEK293 ctr	others
Cc1ccc(NS(=O)(=O)c2coc(C(N)=O)c2)cc1F	i	0.12	·	·
CCC(Oc1ccc(F)cc1)C(=O)N1CCCCCCC1 (configuration not stated)	i	·	·	·
CN(C)Cc1c(O)ccc2oc(Cc3ccccc3)cc12	i	0.02	42%*	i
CCN(CC)CCCNc1ccc(-c2nnc(-c3ccc(OCC(C)C)cc3)o2)cn1	-7.3*	-7.3	65%*	i
COc1cccc(-c2nc(CS(=O)(=O)CC(=O)NCCCc3ccccc3)c(C)o2)c1	i	·	·	·
COc1ccccc1OCC(=O)N1CCCC(Nc2ccc(C)c(C)c2)C1 (configuration not stated)	i	·	·	·
CCNC(=S)Nc1nc2c(cc1C(=O)OCC)CCCC2	i	5.5*	i	148%*	CHO-K1 ctr=7.6*;KCNQ1 pot spec=-19;KCNQ2 pot conf=-2;Kir21 spec=-30;KCNQ2 W236L pot=i
O=[N+]([O-])c1c(Nc2ccc(O)cc2)cc(Cl)c2nonc12	-10*	-10	66%*	i
COc1ccc(C(=O)CSc2nc(C(C)(C)C)nc3ccccc23)cc1	i	13*	·	·	CHO-K1 ctr=-7;KCNQ1 pot spec=60*;KCNQ2 pot conf=20*;Kir21 spec=-51;KCNQ2 W236L pot=i
O=C(NC1CCCCC1)C(=S)N1CCOCC1	i	·	·	·
CSc1ccc(CN(C)C(C)C(=O)NCc2ccccc2)cc1 (configuration not stated)	i	·	34%*	i
Cc1ccnc(NS(=O)(=O)c2ccc(NC(=O)Cc3ccc(Br)cc3)cc2)n1	i	1.2	·	·
Cn1c(SCC(=O)NCCc2ccccc2)ncc(C(=O)Nc2ccccc2)c1=O	i	·	·	·
COc1ccc(OC)c(S(=O)(=O)N2CCN(C(=O)CCc3ccccc3)CC2)c1	i	1.1	·	·
CC(=O)N1N=C(c2ccccc2)CC1c1ccc(F)cc1 (configuration not stated)	i	·	·	·
O=C(Nc1ccc(O)c2c(=O)cc(-c3ccccc3Cl)oc12)c1ccc(F)cc1	i	1.5	·	·
CCOc1ccccc1NC(=O)C(OC(=O)c1ccccc1O)c1ccccc1 (configuration not stated)	i	·	·	·
COc1ccccc1N1CCN(Cc2ccc(O)c3ncccc23)CC1	i	6.5*	i	126%*	CHO-K1 ctr=-5;KCNQ1 pot spec=-22;KCNQ2 pot conf=3.8*;Kir21 spec=-45;KCNQ2 W236L pot=i
Cc1ccc2c(C)c(C(=O)NCc3ccc(S(N)(=O)=O)cc3)oc2c1	i	·	·	·
Cc1ccc(NC(=S)NC(=O)c2ccc(Br)o2)c(C)c1	i	1.9	·	·
O=C(Cc1ccc(Cl)cc1Cl)NCC1(N2CCOCC2)CCCCC1	i	·	·	·
COc1cc(CNC(C)(C)CO)cc(Br)c1OCc1ccccc1	i	1.4	·	·
CC(C)(C)NC(=O)C(=O)NN=C1CCCCCCCCCCC1	i	1	·	·
Cc1cccc(NC(=O)C2CC3CCC2C3)c1C (configuration not stated)	i	6.9*	i	i	CHO-K1 ctr=-23;KCNQ1 pot spec=-14;KCNQ2 pot conf=14*;Kir21 spec=-29;KCNQ2 W236L pot=i
NC(=O)C1CCN(C(=O)COc2ccc3ccccc3c2Br)CC1	i	·	·	·
COc1ccc(CCNC(=O)CSc2nnc(-c3ccccc3)c3ccccc23)cc1OC	i	·	·	·
COc1ccc(OC)c(N=C(N)N=C(N)N)c1	i	1.3	·	·
CN(Cc1ccc(F)cc1)C(=O)C(c1ccccc1)c1ccccc1	i	·	·	·
